In the library only some 10% were active in any assay of this set; here they are far more common.
CtBP-E1A blk – blocks the CtBP interaction with E1A | AlphaScreen GST-E1A/His-CtBP binding, 1536-well; active compounds read low | activity change, % (concentration not given with the values) | hit rate 0.49% among 340,000; in the data active means activity change below about -65%; inconclusive means mostly about -30% to -63%; further: on the % scale 0 is the no-effect control and ±100 the full control effect
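In 5 uL wells, 23 nL compound meets equimolar GST-E1A and His-CtBP (5X stock 125 nM each) for 2 h, 37 °C. Beads (5X, 50 ug/mL) then 1 h, 37 °C, dark.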
BAZ2B block – blocks human BAZ2B; AID 504333; Potency, µM (highest dose often 114 µM), inactives show top-dose activity change, negative = inhibition, most hits filed as inhibitors; AlphaScreen BAZ2B-H3K14Ac peptide displacement; Q9UIF8; hit rate 4.4% among 360,000; further: potency means the concentration at half of the fitted maximal effect; on the % scale 0 is the no-effect control and ±100 the full control effect; nearly all actives have a fitted effect of over 60% in size
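Inhibition is scored as reduced AlphaScreen emission. The BAZ2B/b-H3(5-23)K14Ac complex (50 nM each) in PBS pH 7.4, 0.01% Tween-20 meets compound (up to 110 uM) for 30 min at RT before bead addition.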
JMJD2A Tudor inh – blocks the human JMJD2A Tudor domain. AID 504339. Potency, µM (doses to about 114 µM), for inactives: at the highest dose activity change, negative = inhibition, hits mostly inhibitors. hit rate 4.4% among 390,000. O75164. AlphaScreen JMJD2A-Tudor / H3K4me3 peptide binding; further: potency means the concentration at half of the fitted maximal effect; on the % scale 0 is the no-effect control and ±100 the full control effect; nearly all actives have a fitted effect of over 50% in size
G9a inh – G9a (human) methyltransferase inhibition | G9a H3K9 monomethylation, AlphaScreen, 2 h | Potency, µM (series often up to 102 µM), inactives show at the top dose activity, negative = inhibition, usual class: inhibitors | hit rate 8.8% among 350,000 | AID 504332; further: potency means the concentration at half of the fitted maximal effect; on the % scale 0 is the no-effect control and ±100 the full control effect; nearly all actives have a fitted effect of over 75% in size
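Methyltransferase reactions run at room temperature for 2 h (20 nM enzyme, 500 nM biotin-H3K9 peptide, 20 uM SAM) after a 15 min compound preincubation; product detected by AlphaScreen beads and anti-H3K9me1 antibody.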
HP1b binding inh – HP1-beta chromodomain-methylated histone interaction inhibition. hit rate 0.56% among 390,000. AlphaScreen HP1-beta / biotin-H3K9me3 peptide binding. Potency, µM (titrated, usually from 114 µM), for the others: at the top dose activity change, negative = inhibition, hits mostly inhibitors. AID 540317; further: potency means the concentration at half of the fitted maximal effect; nearly all actives have a fitted effect of over 70% in size
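AlphaScreen: HP1-beta (50 nM) preformed 30 min with biotin-H3(1-18)K9me3 peptide (50 nM) in PBS pH 7.4, 0.01% Tween-20. Compound added for 30 min at RT, then streptavidin donor/nickel chelate acceptor beads (10 ug/mL) for 30 min.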
Six1-Eya2 blk – Six1/Eya2 interaction inhibition; Q15475+O00167; AlphaScreen GST-Six1/His-Eya2 binding, biochemical; active compounds read low; activity change, % (no concentration beside the values); hit rate 0.56% among 360,000; AID 651725; in the data active means activity change below about -65%; inconclusive means mostly about -30% to -63%; further: on the % scale 0 is the no-effect control and ±100 the full control effect
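AlphaScreen with GST-Six1 and His-Eya2 (5X mix: 250 nM and 500 nM), glutathione donor and nickel acceptor beads; buffer 50 mM Tris pH 8.0, 300 mM NaCl, 1 mM TCEP; 1 h at 37 C in the dark.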
* = called active by the depositor; ? = inconclusive; · = no result given; [ ] = another dose, or the depositor's remark. Unless noted, the call rests on the fitted dose curve; in most records, active means well fitted inhibition curve with a large enough effect; inconclusive means small, poorly fitted or top-dose-only effect; inactive means no such curve, though single readings can be large or run the other way.

SMILES | CtBP-E1A blk | BAZ2B block | JMJD2A Tudor inh | G9a inh | HP1b binding inh | Six1-Eya2 blk
COc1ccc(C(=S)N2CCN(c3ccccc3C)CC2)cc1 | · | -28% | -30% | 8.9µM* | -10% | -16
Cc1ccc(C(=O)O)cc1NC(=O)c1cccs1 | 6 | 39% | -11% | ? | 35% | 7
Cc1[nH]nc2c1C(c1ccco1)C(C#N)=C(N)O2 (stereo unspecified) | -23 | -14% | -8% | -4% | 18% | -1
CCN(CC)C(=O)CSc1nc2c(c(-c3cccnc3)c1C#N)CCCC2 | 6 | -18% | 3% | -6% | 48% | 0
Cc1ccc(C(=O)Oc2ccc(/C=C3\C(=N)N4N=C(N5CCOCC5)SC4=NC3=O)cc2)cc1 | ? | -32% | ? | 22% | 14% | -88*
CCOc1ccc(CNc2nc3ccccc3n2C)cc1 | · | -1% | -12% | · | 36% | 10
CC(=O)c1cc(NC(=O)c2ccc([N+](=O)[O-])cc2)c(=O)oc1C | 5 | -23% | 9% | 22µM* | 30% | -1
CCOC(=O)c1c(NC(=O)CN2CCN(C(=O)C3CCCO3)CC2)sc(C)c1C (stereo unspecified) | 0 | ? | -21% | ? | 17% | 23
CN(C)c1ccc(NS(=O)(=O)c2cc3c4c(c2)CC(=O)N4CCC3)cc1 | · | 45µM* | ? | · | ? | -9
COC(=O)CNC(=O)C1Nc2ccccc2C2C=CCC12 (stereo unspecified) | -7 | · | 56µM* | · | -14% | -2
CCOC(=O)c1c(C)[nH]c(N=Nc2ccc(C)cc2C)c1C | -15 | 14µM* | 50µM* | 45µM* | 22µM* | -11
O=C(c1cc2cc(Cl)ccc2[nH]1)N1CCc2ccccc2C1 | · | -18%[57.1 µM] | 25% | 50µM* | 60% | -1
COc1ccc2cc3c(N)nn(C(=O)c4ccc(F)cc4)c3nc2c1 | · | -14% | -17% | · | 37% | -11
O=C1c2ccccc2C(=O)c2c([N+](=O)[O-])ccc(O)c21 | -28 | ? | ? | -25%[59 µM] | -11% | -28
CCOc1ccc(S(=O)(=O)N2CCN(C(=O)c3cc([N+](=O)[O-])ccc3N3CCOCC3)CC2)cc1 | -2 | 3% | -16% | 3.2µM* | 13% | 5
Cc1ccc(N2C(=O)NC3(CCCCC3)C2=O)cc1 | -5 | 1% | 2% | 21% | 29% | 1
COc1cc(NS(=O)(=O)c2ccc(NC(C)=O)cc2)nc(OC)n1 | 3 | -5% | 5% | 3%[59 µM] | 34% | 0
CCOc1ccc(NC(=S)NC(=O)/C=C/c2ccc(OC)c(OC)c2)c([N+](=O)[O-])c1 | -3 | -31%[57.1 µM] | ? | 50µM* | -25% | -5
O=C(Cc1cccs1)NNC(=S)NC(=O)c1ccccc1 | 4 | 10% | 50µM* | ? | 19% | 0
COc1ccc(/C=C/C(=O)NCCCN2CCCCCC2)cc1 | -6 | -26% | ? | 50µM* | 13% | 0
COc1ccc(N2CCN(C(=O)c3cccc(N4C(=O)C5C6C=CC(C6)C5C4=O)c3)CC2)cc1 (stereo unspecified) | -2 | -22% | -19% | -37%[59 µM] | 32% | -4
COc1ccc(C(=O)c2coc3ccc(O)cc23)cc1 | · | 2% | -11% | 11% | 22% | 10
COc1cccc(CNC(=O)c2ccc3oc(=O)n(Cc4ccccc4)c3c2)c1 | · | -1% | -3% | ? | 36% | ·
CC(C)N1CCC(N2CCN(CC#Cc3ccccc3)CC2CCO)CC1 (stereo unspecified) | 1 | -7% | -16%[57.1 µM] | · | 21% | 4
c1ccc(C2=Nn3c(nnc3-c3ccccn3)SC2)cc1 | ? | 28µM* | -31%[57.1 µM] | ? | 68% | ?
SMILES | CtBP-E1A blk | BAZ2B block | JMJD2A Tudor inh | G9a inh | HP1b binding inh | Six1-Eya2 blk
O=C1[C@H]2[C@H]3[C@H](O)[C@H](O)C/C(=N\OC[C@@H](O)COCc4ccco4)[C@@H]3CC[C@H]2C(=O)N1c1ccc(F)cc1F | · | -33% | · | 50µM* | · | ·
Cc1ccc(-n2nc(C)c(NC(=O)COC(=O)c3ccccc3NCCO)c2C)cc1 | 2 | 13% | -4% | 50µM* | 22% | 5
Cc1[nH]c(=O)cc2ccccc12 | -1 | -29% | 5% | 25µM* | 54% | 0
Cc1nc2cc(-c3ccc(Cl)cc3)nn2c(NCCN(C)C)c1C | 0 | -35% | -34% | 71µM* | 12% | -6
COc1ccccc1-c1cc(N)n(S(=O)(=O)c2cccc3nsnc23)n1 | -16 | ? | ? | 50µM* | -41% | -21
O=C(c1cc(-c2ccco2)on1)N1CCc2ccccc2C1 | 0 | 25µM* | 50µM* | 11µM* | -16% | -3
COc1ccc(CNC(=O)Cc2c(C)c3ccc(O)cc3oc2=O)cc1 | · | -2% | 0% | 4%[59 µM] | 30% | ·
Cc1cc(N2CCCC2)ccc1NC(=O)CN1C(=O)NC2(CCCCC2)C1=O | -4 | -35% | -36% | 3.5µM* | -19% | -14
Cc1cc2c(s1)c1cnn(Cc3ccc4ccccc4c3)c(=O)c1n2C | · | · | -19% | · | · | ·
CCNc1nc(SCC(=O)Nc2ccccc2)nc(N2CCOCC2)n1 | 4 | -1% | -20% | 13% | -6% | 6
COC(=O)c1ccc(C)c(NC(=O)CCc2cc(OC)c(OC)c(OC)c2)c1 | -2 | -2% | 8% | 45µM* | 19% | -1
COc1ccc(OCC(=O)Nc2ccc(N3CCCCC3)cc2)cc1 | 3 | -31% | -14% | 8% | -16% | -8
O=C(c1cc(-c2ccccc2Cl)nc2ccccc12)N1CCN(c2ccccc2O)CC1 | -4 | -35% | -32% | 56µM* | -6% | -23
O=C(O)CCc1ccc(-c2ccccc2)n1Cc1ccco1 | -7 | 50µM* | ? | 32µM* | 3% | -7
Cc1ccc(C(=O)NCC(c2cccnc2)N2CCc3ccccc32)cc1C (stereo unspecified) | · | ? | ? | ? | -16% | ·
CCSC1=C(C#N)C(c2ccccc2C)CC(=O)N1 (stereo unspecified) | 12 | 1% | -5% | ? | 42% | 7
COc1ccc(/C=C/C(=O)NC(=S)NNC(=O)c2ccco2)cc1OC | 1 | 3% | -12% | 35µM* | 59% | -2
Cc1c(C(=O)Nc2ccncc2)sc2nc(-c3ccc(F)cc3)cn12 | -4 | -3% | -13% | 40µM* | 44% | -10
COc1cccc(-n2c(-c3ccccc3)c[nH]c2=S)c1 | -12 | ? | ? | 1.4µM* | ? | -11
O=C(/C=C/c1ccco1)Nc1cccc(C(=O)Nc2ccccc2C(=O)O)c1 | ? | ? | 79µM* | · | -18% | ?
